High-throughput results: PubChem, The Scripps Research Institute Molecular Screening Center
OPRM1-OPRD1 ag – OPRM1-OPRD1 heterodimerization agonism. cells, luminescence. activation, % at 9.3 µM. actives 0.3% (n = 340,000). AID 504326;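 further: 0% = vehicle-treated cells and 100% = reference agonist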
HTR5A ag – activates human HTR5A in OPRM1-OPRD1 agonist counter-screen; P47898; HTR5A agonist assay, luminescence, cell-based; activation, % at 9.3 µM; actives 0.61% (n = 340,000); in the data active means activation mostly above about 9.5%, no sharp cut-off; inactive means mostly below about 7.6%;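 further: 0% = cells with vehicle only and 100% = reference agonist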
HTR5A inv ctr – counter-screen for OPRM1-OPRD1 inverse agonists: human HTR5A inverse agonism; HTR5A cell line, luminescence; actives 0.083% (n = 340,000); inhibition, % at 9.3 µM; AID 504634; in the data active means inhibition mostly above about 23%, no sharp cut-off; inactive means mostly below about 18%;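 further: 0% = cells with DMSO and 100% = no-cell wells with DMSO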
MOR-DOR inv ag – inverse agonists of human mu-delta opioid receptor heterodimerization; actives 0.21% (n = 340,000); cell-based MOR-DOR heterodimer luminescence, inverse agonism; P35372+P41143; inhibition, % at 9.3 µM; in the data active means inhibition above about 22%, passing the limit was not always enough;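 further: 0% = cells with DMSO and 100% = wells without cells with DMSO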
MOR-DOR ag conf – confirmation of human OPRM1-OPRD1 heterodimerization agonists | shares compounds with OPRM1-OPRD1 ag | cells, MOR-DOR heterodimerization, luminescence complementation | activation, % at 9.3 µM | actives 45% (n = 830) | AID 504904;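 further: 0% = vehicle-treated cells and 100% = reference agonist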
HTR5A ag counter – HTR5A agonism, opioid heterodimer counter-screen | HTR5A agonist counterscreen, cell luminescence | shares compounds with OPRM1-OPRD1 ag | actives 8% (n = 830) | activation, % at 9.3 µM | AID 504905; in the data active means activation above about 17%;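 further: 0% = vehicle-treated cells and 100% = reference agonist response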
An asterisk follows results filed as active; i = inactive; x = no result given. The list is not random: actives were taken first. Their share in the collection is about 1.1%. Unless noted, no stated cut-off is given here; in the data, active means activation above about 18%; inactive means the rest.

SMILES | OPRM1-OPRD1 ag | HTR5A ag | HTR5A inv ctr | MOR-DOR inv ag | MOR-DOR ag conf | HTR5A ag counter
CC(c1ccccc1)N1CC(C(=O)O)CC1=O (stereo not given) | 0.0 | 3.9 | -10.7 | -0.1 | x | x
Cc1ccc(-n2c([S-])c(C(=O)Nc3ccc(OC(F)F)cc3)[n+]3ccc(C(=O)NCCO)cc23)cc1C | 18.6* | -2.2 | 19.5 | -93.1 | 0.4 | 3.4
CCC1=NC(c2ccc(OC)cc2)N(O)C1(C)C (stereo not given) | -2.7 | -1.1 | -3.8 | 15.2 | x | x
COc1ccc(/C=N/Nc2c(Cl)cc(Cl)cc2Cl)cc1CN1CCOCC1 | 30.7* | -0.9 | -20.4 | -137.8 | 5.1 | 3.5
CCOc1cc(C)c(S(=O)(=O)Nc2ccc(F)cc2)cc1C | 18.9* | 10.0 | -10.7 | -96.4 | 10.6 | 3.6
CCn1c(/C=C/c2c[nH]c3ccccc23)nc2ccccc2c1=O | 5.7 | -1.5 | 4.2 | -26.2 | x | x
COC(=O)C(NS(=O)(=O)c1ccccc1Br)C(C)C (stereo not given) | 1.5 | 13.6* | -12.9 | -6.8 | x | x
Cc1ccccc1Nc1nc(N)nc(C)c1Br | -1.3 | 1.8 | -7.2 | 6.7 | x | x
CCc1ccc2nc(N(CCCN(C)C)C(=O)c3ccc(S(=O)(=O)N4CCc5ccccc5C4)cc3)sc2c1 | 29.4* | 4.8 | -17.4 | -167.8 | 35.9* | 4.7
CC(Oc1ccc(Br)cc1)C(=O)Nc1ccc(S(=O)(=O)N(C)C2CCN(C)CC2)cc1 (stereo not given) | 1.6 | 0.8 | -6.1 | -10.3 | x | x
Cc1cc(-c2nn(-c3ccccc3F)cc2CN2CCN(c3ccccn3)CC2)c(C)s1 | 27.6* | -1.1 | 2.9 | -134.8 | 3.4 | -0.4
Cc1cc(SCc2ccc(Br)cc2)nc(=O)[nH]1 | -2.9 | -0.4 | 1.6 | 14.4 | x | x
C/C(=N\NC(=O)c1cc(C)nc2ccccc12)c1ccccn1 | -6.8 | -0.7 | 1.6 | 26.3 | x | x
Cc1ccccc1OCc1nc(-c2ccc(NC(=O)c3ccco3)cc2)no1 | 1.6 | 10.3 | -15.5 | -6.6 | x | x
COc1cc2c(cc1OC)CN(C(=O)Nc1ccccc1)CC2 | 60.5* | 4.5 | -24.6 | -301.9 | 2.3 | 1.8
CCOC(=O)c1c2c(n(-c3ccc(OC)cc3)c1C)C(=O)C(=O)c1ccccc1-2 | 19.9* | 10.3 | -39.6 | -97.3 | 15.4 | 1.2
CN(C)C(CNC(=O)Cc1cccc(C(F)(F)F)c1)c1ccco1 (stereo not given) | 63.2* | 0.1 | -0.1 | -299.4 | 22.0* | -2.7
CCCN1CCC(N(CCc2ccccc2)Cc2ccccc2)CC1 | 1.4 | -4.8 | 16.2 | -6.9 | x | x
CN(C)S(=O)(=O)N1CCN(C(=O)c2ccc3c(c2)OCO3)CC1 | 0.6 | 1.4 | -4.0 | -5.3 | x | x
c1ccc(CN2CCN(C(c3ccccc3)c3ccccc3)CC2)cc1 | 26.2* | -2.6 | -14.8 | -130.7 | 19.2* | -3.7
CCC1Nc2ncnc(N3CCCCC3)c2N(Cc2ccc(Br)cc2)C1=O (stereo not given) | -3.6 | -6.1 | 9.2 | 20.5 | x | x
Cc1oc(-c2ccc(Cl)cc2)nc1CN1CCC(C(=O)N2CCc3ccccc3C2)CC1 | 2.3 | -0.2 | 0.6 | -11.9 | x | x
COc1cc2c3nnc(-c4ccc(F)cc4)c-3cn(Cc3ccccc3F)c2cc1OC | 19.5* | 5.8 | -21.6 | -97.3 | 27.6* | 6.5
COc1ccc(-c2csc(N(CCCN(C)C)C(=O)c3cccs3)n2)cc1 | 26.4* | 4.2 | -10.9 | -131.5 | 42.7* | -1.3
COc1cc(/C=C/C(=O)OCC(=O)Nc2ccc(C)cc2[N+](=O)[O-])ccc1O | 7.9 | 0.4 | -1.1 | -41.6 | x | x
Cc1sc2ncn(CC(=O)N3CCN(c4ccccc4)CC3)c(=O)c2c1S(=O)(=O)N1CCOCC1 | -2.8 | 4.3 | 4.9 | 17.4 | x | x
CCOC(=O)c1sc2nc(SCC(=O)NCc3ccco3)n(Cc3ccccc3)c(=O)c2c1C | 150.3* | 0.0 | 1.6 | i | 2.1 | 2.5
COc1ccc2c(c1)C=C(CN1CCC(CO)(CCc3ccccc3)CC1)CO2 | 35.9* | 3.0 | -8.0 | -180.1 | 53.8* | 0.7
COc1cc2c(cc1OC)CN(CC(=O)Nc1ccc(C)c(S(=O)(=O)N3CCOCC3)c1)CC2 | -2.6 | -4.4 | -14.9 | 12.9 | x | x
COC(=O)c1ccc(COC(=O)c2ccc(CS(=O)(=O)c3ccc(C)cc3)cc2)cc1 | 2.1 | -1.7 | 11.1 | -12.0 | x | x
